# Six1-Eya2 blk – blocks human Six1 binding to Eya2. Q15475+O00167. AlphaScreen GST-Six1/His-Eya2 binding, biochemical; stronger effect = lower value. activity change, % (test concentration not listed). 360,000 compounds, 0.56% hits. AID 651725; in the data active = activity change below about -65%; inconclusive = mostly about -30% to -63%; also: % is scaled to controls: 0 for no effect and ±100 for the full control effect
# Target sequence (O00167 whole entry, looked up): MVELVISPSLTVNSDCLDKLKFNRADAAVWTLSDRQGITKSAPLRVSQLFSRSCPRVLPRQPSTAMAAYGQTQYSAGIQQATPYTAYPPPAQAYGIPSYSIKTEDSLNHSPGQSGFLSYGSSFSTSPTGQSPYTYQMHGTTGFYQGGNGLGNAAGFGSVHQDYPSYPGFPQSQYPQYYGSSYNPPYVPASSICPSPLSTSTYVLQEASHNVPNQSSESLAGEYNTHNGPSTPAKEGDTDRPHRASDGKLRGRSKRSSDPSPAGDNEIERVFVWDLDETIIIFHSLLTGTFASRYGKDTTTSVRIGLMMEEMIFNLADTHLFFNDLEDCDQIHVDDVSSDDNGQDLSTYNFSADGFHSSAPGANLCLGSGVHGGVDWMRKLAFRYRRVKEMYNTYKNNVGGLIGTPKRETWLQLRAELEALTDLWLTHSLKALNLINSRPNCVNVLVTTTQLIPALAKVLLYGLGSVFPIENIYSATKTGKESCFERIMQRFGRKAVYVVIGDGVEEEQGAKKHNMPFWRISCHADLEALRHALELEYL
# Target sequence (Q15475 whole entry, looked up): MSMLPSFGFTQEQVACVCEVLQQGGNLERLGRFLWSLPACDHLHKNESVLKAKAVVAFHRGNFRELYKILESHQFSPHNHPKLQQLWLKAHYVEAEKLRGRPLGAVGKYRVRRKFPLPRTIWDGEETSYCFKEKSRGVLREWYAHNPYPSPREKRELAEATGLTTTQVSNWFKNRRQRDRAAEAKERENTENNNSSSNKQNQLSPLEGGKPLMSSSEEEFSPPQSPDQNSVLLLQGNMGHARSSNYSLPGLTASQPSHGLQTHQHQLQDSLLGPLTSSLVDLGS
#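 Compounds are tested against tagged Six1 and Eya2 proteins bridged by glutathione donor and nickel acceptor beads; after a one-hour incubation at 37 °C without light, AlphaScreen emission is recorded.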
# TGFb inhibitor – blocks TGF-b signaling; HepG2 CAGA-GFP TGF-b/SMAD3 reporter, GFP fluorescence, 18 h; TGF-beta stimulated, 500 pg/mL final; Potency, µM (top dose mostly 46.1 µM), without a hit: at the top dose activity, negative = inhibition, usual class: inhibitors; 410,000 compounds, 1.2% hits; AID 588855; also: potency is read from the fitted curve at half-maximal effect; % is scaled to controls: 0 for no effect and ±100 for the full control effect; nearly all actives have a fitted effect of over 65% in size
#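 GFP signal (ex488/em500-530) from TGF-beta-stimulated HEPG2 CAGA-GFP cells, 500 pg/mL final, 18 h at 37 degrees C in DMEM plus 1% FBS, normalized to unstimulated and DMSO-stimulated controls.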
# CtBP-E1A blk – blocks the CtBP interaction with E1A; AlphaScreen GST-E1A/His-CtBP binding, 1536-well; stronger effect = lower value; 340,000 compounds, 0.49% hits; activity change, % (test concentration not listed); in the data active = activity change below about -65%; inconclusive = mostly about -30% to -63%; also: % is scaled to controls: 0 for no effect and ±100 for the full control effect
#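 GST-E1A and His-tagged CtBP (125 nM each as 5X stock) were preincubated with pin-transferred compound for 2 h at 37 °C in the dark, then glutathione donor and nickel acceptor beads were added for 1 h before AlphaScreen reading.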
# ATXN2 expr inh – ATXN2 expression inhibition; Potency, µM (titrated, usually from 57 µM), for inactives: at the top dose activity change, negative = inhibition, most hits filed as inhibitors; 360,000 compounds, 0.72% hits; HEK-293 ATXN2-luciferase reporter, luminescence, 24 h; also: potency is read from the fitted curve at half-maximal effect; % is scaled to controls: 0 for no effect and ±100 for the full control effect; nearly all actives have a fitted effect of over 55% in size
#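 qHTS (up to 57 uM final) was run with 24 h compound exposure of reporter cells at 37 °C. Each well was multiplexed: SteadyGlo luminescence measured ATXN2-luciferase expression after a fluorogenic Gly-Phe-AFC viability readout (25 uM final).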
# ATXN viability – cell viability loss in ATXN counter-screen; AID 651635; Potency, µM (highest dose often 56.7 µM), actives largely listed as cytotoxic; 400,000 compounds, 0.49% hits; S2 cells (HEK-293 line with an ATXN2-luciferase reporter) viability, CellTiter-Fluor protease fluorescence, 24 h; also: potency is read from the fitted curve at half-maximal effect; nearly all actives have a fitted effect of over 40% in size
# HepG2 tox – counter-screen for TGF-b inhibitors: cytotoxicity in HepG2 cells. 410,000 compounds, 0.76% hits. HepG2 CAGA-GFP viability, ATP luminescence, 18 h. Potency, µM (series often up to 46.1 µM), for inactives: at the highest dose activity change, negative = cytotoxicity, usual class: cytotoxic; also: potency is read from the fitted curve at half-maximal effect
#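 CellTiter-Glo luminescence gave cytotoxicity after 18 hours at 37 degrees C. The cells were HepG2 CAGA-GFP in 1% FBS DMEM, stimulated with 500 pg/mL TGF-beta after compound addition. %Activity was normalised to no-cell wells (complete cell-killing) and DMSO (no toxicity), and curves were fitted and classified.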
# SKNSH spheroid – SK-N-SH 3D spheroid viability loss; shares compounds with ATXN2 expr inh; SK-N-SH 3D spheroid viability, PI/Hoechst imaging, 72 h; Potency, µM (highest dose often 30.7 µM), usual class: inhibitors; 65 compounds, 70% hits; AID 1347135
# SJGBM2 3D viab – SJ-GBM2 spheroid viability loss, orthogonal 3D screen; 65 compounds, 80% hits; SJ-GBM2 3D spheroid viability, PI/Hoechst imaging, 72 h; Potency, µM (titrated, usually from 30.7 µM), actives largely listed as inhibitors; AID 1347136; shares compounds with ATXN2 expr inh
# Daoy spheroid – kills Daoy spheroids in orthogonal 3D test. Potency, µM (highest dose often 30.7 µM), usual class: inhibitors. 65 compounds, 50% hits. Daoy 3D spheroid viability, PI/Hoechst imaging, 72 h. shares compounds with ATXN2 expr inh
# TC32 3D caspase – caspase activation in TC32 3D spheroids, orthogonal test. shares compounds with ATXN2 expr inh. 65 compounds, 30% hits. TC32 3D spheroids, caspase-3/7 fluorescence imaging, 24 h. Potency, µM (series often up to 30.7 µM), actives largely listed as inhibitors
# TC32 3D tox – reduced viability of TC32 3D spheroids, orthogonal test | Potency, µM (highest dose often 30.7 µM), actives largely listed as inhibitors | shares compounds with ATXN2 expr inh | TC32 3D spheroid viability, PI/Hoechst imaging, 72 h | 65 compounds, 60% hits | AID 1347139
# MG63 3D tox – MG-63 (6-TG R) 3D spheroid viability loss. MG-63 (6-TG R) 3D spheroid viability, PI/Hoechst imaging, 72 h. Potency, µM (highest dose often 30.7 µM), actives largely listed as inhibitors. shares compounds with ATXN2 expr inh. 65 compounds, 50% hits
# RD spheroid – reduced viability of RD 3D spheroids, orthogonal test. shares compounds with ATXN2 expr inh. 65 compounds, 50% hits. RD rhabdomyosarcoma 3D spheroid viability, PI/Hoechst imaging, 72 h. Potency, µM (series often up to 30.7 µM), usual class: inhibitors
# * marks the source's active call; other numbers are inactive results; i = inactive; ? = inconclusive; . = no result shown. A selection: hits, their analogues and other compounds. The true share with any hit is near 2.8%. Unless noted, calls follow the shape of the dose curve; as a rule, active = well fitted curve in the direction sought with a large enough effect; inconclusive = small, poorly fitted or top-dose-only effect, or another doubt; inactive = no such curve, though single readings can be large; an effect the other way counts as inactive or inconclusive.
SMILES,Six1-Eya2 blk,TGFb inhibitor,CtBP-E1A blk,ATXN2 expr inh,ATXN viability,HepG2 tox,SKNSH spheroid,SJGBM2 3D viab,Daoy spheroid,TC32 3D caspase,TC32 3D tox,MG63 3D tox,RD spheroid
Cn1cc(CNCC2CCN(c3ncc(C(=O)NO)cn3)CC2)c2ccccc21,.,.,.,60.6%,.,.,0.0204µM*,0.0256µM*,0.181µM*,?,0.0644µM*,0.722µM*,0.323µM*
CCN1CCN(c2ccc(Cl)cc2NC(=O)c2ccco2)CC1,22.9,18.6%,.,.,i,-18.6%,.,.,.,.,.,.,.
COc1cc(C(C)=O)ccc1OCCCN1CCC(c2noc3cc(F)ccc23)CC1,.,.,.,6.8%,i,.,?,4.06µM*,16.2µM*,i,i,12.8µM*,14.4µM*
Cc1ccc(-c2ncn(-c3ccc(Nc4nccc(-c5cccc(N6CCOCC6)c5)n4)cc3)n2)cn1,.,.,.,4.85µM*,.,.,0.909µM*,1.62µM*,.,i,i,i,?
CCCC[C@H]1COCCS(=O)(=O)N1Cc1ccc(C)cc1,3.8,-26.0%,1.7,-18.3%,i,-29.0%,.,.,.,.,.,.,.
Cc1cc(Cn2cnc3c(cnn3C(C)(C)C)c2=O)ccc1F,.,-15.2%,.,.,.,-6.1%,.,.,.,.,.,.,.
CC(C)(C)NC(=O)[C@H]1CN(Cc2cccnc2)CCN1C[C@@H](O)C[C@@H](Cc1ccccc1)C(=O)N[C@H]1c2ccccc2C[C@H]1O,.,.,.,?,.,.,i,i,i,i,i,i,i
Cc1cccc(N/C=C/c2onc(C)c2[N+](=O)[O-])c1,-2.0,31.4%,-6.0,32.8%,i,-25.2%,.,.,.,.,.,.,.
COC(=O)Nc1nc2ccc(C(=O)c3ccc(F)cc3)cc2[nH]1,.,.,.,-9.8%,.,.,1.02µM*,0.909µM*,?,?,2.04µM*,?,?
CC[N+](CC)(CC)CCOc1cccc(OCC[N+](CC)(CC)CC)c1OCC[N+](CC)(CC)CC,0.7,19.2%,3.1,-2.1%,i,-2.1%,.,.,.,.,.,.,.

# Source: PubChem
